For nine compounds, growth results are on record in PubChem BioAssay (NCI).

This is part of a sample that, as a whole, favours compounds with a hit. Of some 83,000 tested, about 20% had one in any assay.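 Single-dose data. Exposure time 48 hours. Values below 10 considered active.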 Unmarked numbers belong to inactive results. The source made the active and inactive calls.

Some test systems named below: HCT-15 colon; HT29 colon; SNB-75 CNS; SNB-19 CNS; U251 CNS; PC-3 prostate; UACC-62 melanoma; LOX IMVI melanoma; SK-MEL-28 melanoma; SK-MEL-2 melanoma; SN12C renal; UO-31 renal; TK-10 renal; ACHN renal; CAKI-1 renal; A498 renal; MOLT-4 leukemia; CCRF-CEM leukemia; SK-MEL-5 melanoma.
Holding throughout (assay): NCI-60 one-dose screen, 48 h (100 = growth as untreated, 0 = no growth, -100 = all killed)
Holding throughout (conditions): 10 µM unless noted

`O=C(CCC(=O)OC1CCCC1)OC1CCCC1`: the growth in the assay on HCT-15 colon was 93.6%; in the assay with HT29 colon it was 98.3%; in the assay on SNB-75 CNS, 77.3%; in the assay on SNB-19 CNS, 96.6%; in the assay with U251 CNS it was 92.2%; in the assay with PC-3 prostate, 93.8%. Besides, the growth in the assay with UACC-62 melanoma is 103%; in the assay on LOX IMVI melanoma it was 105%; in the assay with SK-MEL-28 melanoma it was 99.3%; in the assay with SK-MEL-2 melanoma, 93.2%; in the assay on SN12C renal, 107%; in the assay on UO-31 renal, 90.4%. Also, the growth with TK-10 renal was 97.8%; with ACHN renal, 95%; in the assay with CAKI-1 renal, 95.8%; in the assay with A498 renal, 101%; in the assay with MOLT-4 leukemia, 89.9%.

For the compound `COc1cc(/C=C\c2cc(OC)c(OC)c(OC)c2)cc(N/C=C\C(=O)c2c[nH]c3ccccc23)c1OC`, the growth in the assay with HCT-15 colon was -39% (active); in the assay with HT29 colon, -77.7% (active); in the assay on SNB-75 CNS it was 34%; with SNB-19 CNS, 54.1%; in the assay with U251 CNS it was 58.7%; in the assay with PC-3 prostate, 37.3%. The growth in the assay with UACC-62 melanoma is 3.34% (active); in the assay on LOX IMVI melanoma, -73.3% (active); in the assay with SK-MEL-28 melanoma, -90% (active); in the assay with SK-MEL-2 melanoma, 46.7%; in the assay with SN12C renal, 70.8%; with UO-31 renal, -93% (active). Also, the growth is -43.4% (active) in the assay on TK-10 renal; -100% (active) in the assay on ACHN renal; 39.3% with A498 renal; -57.3% (active) in the assay on CCRF-CEM leukemia; -29% (active) in the assay with MOLT-4 leukemia.

Take `CCOC(=O)C(Cc1ccccc1)n1c(O)c(C=Nc2ccc(C(=O)OCCN(CC)CC)cc2)sc1=O` (centres undefined): the growth is 89.4% in the assay on HCT-15 colon; 62.4% with HT29 colon; 99.7% with SNB-75 CNS; 95.3% in the assay on SNB-19 CNS; 96.3% in the assay with U251 CNS; 72.8% with PC-3 prostate. Besides, the growth in the assay on SK-MEL-5 melanoma is 88.7%; in the assay on UACC-62 melanoma it was 97.7%; in the assay on LOX IMVI melanoma it was 93.7%; in the assay on SK-MEL-2 melanoma it was 90.7%; in the assay with SN12C renal, 92.1%; in the assay on UO-31 renal, 84.7%. Also, the growth was 112% with TK-10 renal; 104% with ACHN renal; 97.4% in the assay with CAKI-1 renal; 68.2% with CCRF-CEM leukemia; 69.3% in the assay with MOLT-4 leukemia.

`Nc1c(C(=O)Nc2ccccc2)sc2nc3c(cc12)CCCCC3`: the growth in the assay with HCT-15 colon was 20.1%; in the assay on HT29 colon, -15.5% (active); with SNB-75 CNS it was -6.57% (active); in the assay with SNB-19 CNS it was 22.1%; with U251 CNS, 13.8%; in the assay on PC-3 prostate, 9.02% (active). Moreover, the growth with SK-MEL-5 melanoma was 11.3%; in the assay with UACC-62 melanoma it was 5.45% (active); with LOX IMVI melanoma it was 22.1%; with SK-MEL-2 melanoma it was 12.6%; with SN12C renal, 45.3%; with UO-31 renal, 21.5%. Moreover, the growth in the assay with TK-10 renal is 21.6%; with ACHN renal it was 30.3%; in the assay on A498 renal it was -5.02% (active); in the assay with CCRF-CEM leukemia, 2.92% (active); with MOLT-4 leukemia, 29.2%.

Turning to `O=c1oc2cc(OS(=O)(=O)c3ccccc3)c(Cl)cc2c2c1CCCCCC2`, the growth is 84.6% with HCT-15 colon; 67.7% with HT29 colon; 83.1% in the assay with SNB-75 CNS; 93.3% in the assay on SNB-19 CNS; 87.5% in the assay on U251 CNS; 73.9% with PC-3 prostate. Besides, the growth in the assay with SK-MEL-5 melanoma is 77.9%; with UACC-62 melanoma, 70.3%; in the assay with LOX IMVI melanoma, 90.1%; with SK-MEL-2 melanoma it was 106%; with SN12C renal, 87.2%; with UO-31 renal it was 71.5%. For the same compound, the growth is 111% in the assay with TK-10 renal; 88.2% in the assay on ACHN renal; 86.1% in the assay with A498 renal; 81% with CCRF-CEM leukemia; 77.4% in the assay with MOLT-4 leukemia.

As for `Cc1cc(-c2ccccc2)c(C)n1Cc1ccc(Cl)cc1`, the growth was 32.8% in the assay on HCT-15 colon; 13.8% with HT29 colon; 38.5% with SNB-75 CNS; 61% in the assay on SNB-19 CNS; 25% with U251 CNS; 57.3% with PC-3 prostate. Besides, the growth in the assay on UACC-62 melanoma is 40.7%; with LOX IMVI melanoma, 45%; in the assay on SK-MEL-28 melanoma it was 55.8%; with SK-MEL-2 melanoma, 31.2%; with SN12C renal, 49.3%; in the assay with UO-31 renal it was 50.5%. Besides, the growth in the assay on TK-10 renal is 76.6%; in the assay on ACHN renal, 54.8%; with CAKI-1 renal, 21.5%; in the assay with A498 renal it was 23.8%; in the assay with CCRF-CEM leukemia it was 43.5%; in the assay with MOLT-4 leukemia it was 17.1%.

On to `COc1cc(-c2nc(-c3nc4ccccc4[nH]3)cc3c2[nH]c2ccccc23)cc(OC)c1OC`, for which the growth in the assay on HCT-15 colon was 42.3%; in the assay on HT29 colon, 49.7%; with SNB-75 CNS, 79.3%; in the assay with SNB-19 CNS, 66.9%; in the assay on U251 CNS, 48%; with PC-3 prostate it was 14.1%. Besides, the growth in the assay on UACC-62 melanoma was 28.5%; in the assay on LOX IMVI melanoma, 38.7%; in the assay with SK-MEL-28 melanoma, 44.2%; in the assay with SK-MEL-2 melanoma, 23.9%; in the assay with SN12C renal, 40.4%; in the assay on UO-31 renal it was 24.3%. For the same compound, the growth in the assay on ACHN renal was 51.4%; in the assay with CAKI-1 renal, 20%; in the assay on A498 renal it was 44.8%; in the assay on CCRF-CEM leukemia it was 16.8%; in the assay on MOLT-4 leukemia it was 44.3%.

Take `COc1ccc(NC(=O)CSc2nc3ccccc3c(=O)n2-c2ccccc2C(F)(F)F)c(OC)c1OC`: the growth is 105% with HCT-15 colon; 104% with HT29 colon; 83.9% in the assay on SNB-75 CNS; 88.8% in the assay on SNB-19 CNS; 95.7% in the assay with U251 CNS; 100% in the assay on PC-3 prostate. Besides, the growth in the assay with SK-MEL-5 melanoma is 98.2%; in the assay on UACC-62 melanoma it was 87.5%; in the assay on LOX IMVI melanoma, 98.9%; with SK-MEL-2 melanoma, 121%; with SN12C renal it was 93%; with UO-31 renal it was 91.9%. For the same compound, the growth in the assay with ACHN renal was 99.2%; in the assay on CAKI-1 renal, 98.4%; with A498 renal, 74.8%; with CCRF-CEM leukemia, 101%; in the assay with MOLT-4 leukemia, 107%.

As to `CC1=C(C#N)C(C)(C)C(C#N)=C(C)N1`, the growth in the assay with HCT-15 colon was 98.6%; with HT29 colon it was 105%; in the assay with SNB-75 CNS, 79.5%; with SNB-19 CNS, 95.9%; with U251 CNS, 94.8%; in the assay with PC-3 prostate, 84.7%. The growth with UACC-62 melanoma was 105%; in the assay on LOX IMVI melanoma, 98.3%; with SK-MEL-28 melanoma, 110%; with SK-MEL-2 melanoma, 109%; in the assay with SN12C renal, 99.5%; in the assay with UO-31 renal it was 91.1%. Besides, the growth in the assay on TK-10 renal was 103%; with ACHN renal, 101%; in the assay with CAKI-1 renal it was 103%; in the assay with CCRF-CEM leukemia it was 98%; in the assay with MOLT-4 leukemia it was 102%.
